Measurements as given in ChEMBL document CHEMBL3433997, “St. Jude Leishmania screening dataset” (2016).

molecular target: Glucose transporter (Leishmania mexicana) (UniProt O61059); assay: ST_JUDE_LEISH: Cytotoxicity at 2uM final concentration against transgenic Leishmania Mexicana promastigotes LmGT2 that are glucose transport deficient and complemented with the L. Mexicana glucose transporter 2. Activity is measured by DNA content using SYBR green in vitro; assay type: functional

SMILES	inhibition [%]
CCCCc1cc(N2CCC(NC(C)=O)C2)nc(Nc2ccc(C)cc2)n1 (stereo not given)	5.78
O=C(/C=C/c1ccc(Cl)c(Cl)c1)NCCCCCN1CCC(NC(=O)Nc2ccc(OC(F)F)cc2)CC1	5.2
COc1ccc2nccc(NCC3(O)CCN(CC(O)c4ccc5c(c4)NC(=O)CS5)CC3)c2n1 (stereo not given)	2.58
CNC(=O)C(NC(=O)c1ccccc1C(=O)OC)c1ccccc1 (stereo not given)	-2.13
CCCC(CNCc1cccc(C)c1)CNc1cc(=O)c2ccccc2[nH]1 (stereo not given)	11.9
CCC(C(=O)Nc1ccccc1)n1nc(-c2ccc(C)c(S(=O)(=O)N3CCCCC3)c2)ccc1=O (stereo not given)	4.74
NOCCCOc1ccc(Cl)cc1	3.9
O=C(Nc1ccc(Cl)c(Cl)c1)N[C@H]1CCN(CCCCCNC(=O)C2CC2c2ccc(Cl)c(Cl)c2)C1 (stereo not given in full)	10.6
Cn1nc(-c2ccc(CNC3CCc4ccccc43)cc2)c2cnc(NCCN3CCCC3)nc21 (stereo not given)	0.03
COC(=O)C1=CNC=C(C(=O)OC)C1c1ccc(Cl)c([N+](=O)[O-])c1	6.42
CC(=O)Nc1ncc(C(=O)Nc2ccc(-c3cccc(-c4nc5cc(C(F)(F)F)ccc5[nH]4)c3)cc2)s1	-2.74
Fc1ccc(C(OCC2CCCN(Cc3cccc4cccnc34)C2)c2ccc(F)cc2)cc1 (stereo not given)	-2.6
O=C(Nc1cccc(CN2CCCN(Cc3ccc(F)cc3)CC2)c1)c1ccc(Cl)c(Cl)c1	0.56
COc1ccc(NC(=O)Nc2cc(C)nc3ccccc23)cc1Cl	7.39
CC(C)COc1ccc(Cl)cc1Cc1ccc(-c2nc3cc(CCN(C)C)ccc3[nH]2)o1	3.29
COc1ccc(N2CCN(CCCCNC(=O)c3ccc(NC(=O)c4cccc(Cl)c4)cc3)CC2)c(OC)c1	4.97
Cc1nc(N)nc(N)c1CCCOc1ccccc1Cl	5.78
Cc1noc(-c2ccc(O)cc2O)c1-c1ccc2c(c1)OCCCO2	0.22
CCN1CCC(N(Cc2ccc(-c3ccc(C(F)(F)F)cc3)cc2)C(=O)Cn2c(CCc3cccc(F)c3F)cc(=O)c3c2CCCC3)CC1	0.87
CN1CCN(CCCN(Cc2cccc(-c3cccc(CNC4CCCC4)c3)c2)C(=O)/C=C/c2ccccc2)CC1	-2.44

SMILES	inhibition [%]
C=CCN1C(=O)CN(S(=O)(=O)c2ccc(-n3nc(C)cc3C)cc2)C1=S	2.49
c1ccc(Oc2ccc(Nc3nc(NCCc4c[nH]cn4)nc(NC4CCCC4)n3)cc2)cc1	6.19
Cc1cccc2nc(-c3ccc(-c4cccc(NC(=O)Nc5cccc(C#N)c5)c4)cc3)[nH]c12	-1.23
CC(=O)Nc1nc(C(=O)Nc2ccc(-c3cccc(-c4nc5cc(C(F)(F)F)ccc5[nH]4)c3)cc2)cs1	0.81
CN(C)C1CCN(CC#Cc2cc3ncnc(Nc4ccc(OCc5cccc(F)c5)c(Cl)c4)c3s2)CC1	2.9
Cc1cc(NCCCN2CCCC2=O)n2c(nc3ccccc32)c1C#N	2.22
Cc1cccc2nc(O)c([N+](=O)[O-])c(O)c12	2.14
Cc1cc(O)c(CN(C)Cc2ccc3c(c2)OCO3)cc1C(C)C	0.04
CC(=O)Nc1ccc(NC(=O)c2cc(-c3ccc(C)cc3O)n[nH]2)cc1	0.4
CCc1ccc(NC(=O)c2cccc(CN3CCCN(Cc4cccc(O)c4)CC3)c2)cc1	2.2
O=C(Cc1c[nH]cn1)Nc1cccc(-c2ccc(-c3nc4ccccc4[nH]3)cc2)c1	-0.08
COc1ccc(NS(=O)(=O)c2ccc(Oc3nc(C)nc4sc5c(c34)CCCC5)cc2)cc1	2.29
Cc1nc2c(Nc3nc(-c4ccncc4)cs3)ncnc2n1-c1ccccc1Cl	13.4
COc1cccc(-c2csc(C(=O)NC3CCCCN(Cc4ccc(C(C)(C)C)cc4)C3)c2)c1 (stereo not given)	5.14
Cc1ccc(C(=O)Nc2ccc(-c3nc4ccccc4[nH]3)cc2)cc1S(=O)(=O)N1CCOCC1	0.77
COc1ccc(CON2C(=N)N=C(N)NC2(C)C)cc1OC	-0.13
N#Cc1ccc(NC(=O)NC2CCN(CCCCCNC(=O)/C=C/c3ccc(Cl)c(Cl)c3)CC2)cc1	6.31
NC1=NC(c2ccccc2)(c2ccccc2)C(=O)N1CCCCc1ccccc1	-1.44
Nc1oc2c(CN3CCCCCC3)c(O)ccc2c(=O)c1-c1nc2ccccc2s1	2.85
Cc1cc(C(=O)NC2CCN(CC3(c4ccccc4)CCCCC3)CC2)on1	-0.45
